This is an account of results in PubChem BioAssay (EPA / NIEHS).

“And” between values parts separate entries of the source, which are not always exact repeats. Equal values may be shown once. A structure can be active in one record and inactive in another. The source made the active and inactive calls. The calls were made as follows: active = hit-call score of the fitted dose curve at least 0.9, where 1 is the maximum; inactive = score below 0.9.

Usually AC50 stands for the concentration at which the activity in the assay is half-maximal.

Read-out in assay [1]: Monocyte Chemoattractant Protein-1 (MCP1), CCL2 (gene 6347)
In words: BSK_LPS_MCP1: BioMAP Diversity Plus: LPS Assay for Monocyte Chemoattractant Protein-1 (MCP1) Biomarker Activity (AID 2283081). Particulars: primary human HUVEC with PBMC; actives raise or lower the signal. In outline: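 Values derive from bidirectional fitting against DMSO of ELISA-measured MCP-1 in a human primary endothelial and mononuclear cell co-culture, 24 h after chemical addition under LPS activation.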

Assay [2] can be described thus: BSK_LPS_PGE2: BioMAP Diversity Plus: LPS Assay for Prostaglandin E2 (PGE2) Biomarker Activity (AID 2283082).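 As to AC50: secreted prostaglandin E2 measured by ELISA in LPS-stimulated co-culture.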 Particulars: primary human HUVEC with PBMC; actives raise or lower the signal. Summed up:
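Compounds were added to the LPS co-culture of endothelium and PBMC, and PGE2 was measured by ELISA after 24 h. Responses in either direction were fitted with DMSO as baseline.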

Read-out in assay [3]: Macrophage colony-stimulating factor (MCSF), CSF1 (gene 1435)
In words: BSK_LPS_MCSF: BioMAP Diversity Plus: LPS Assay for Macrophage colony-stimulating factor (MCSF) Biomarker Activity (AID 2283083). Particulars: primary human HUVEC with PBMC; actives raise or lower the signal. Summed up: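 Bidirectional fit versus DMSO of ELISA-measured M-CSF in co-cultured human umbilical vein endothelial cells and PBMC, sampled 24 h after dosing.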

Read-out in assay [4]: Tissue Factor, F3 (gene 2152)
The assay is described as follows: BSK_LPS_TissueFactor: BioMAP Diversity Plus: LPS Assay for Tissue Factor Biomarker Activity (AID 2283084). Particulars: primary human HUVEC with PBMC; actives raise or lower the signal. In outline: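 Read-out: CD142 ELISA, 24 h. System: LPS-driven human endothelial/PBMC co-culture. Analysis: up- or down-signal fitted against DMSO.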

Read-out in assay [5]: Tumor necrosis factor (Homo sapiens) (UniProt P01375)
The assay is described as follows: BSK_LPS_TNFa: BioMAP Diversity Plus: LPS Assay for Tumour Necrosis Factor alpha (TNFa) Biomarker Activity (AID 2283085).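 As to AC50: TNFa protein level quantified by ELISA in the co-culture.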 Particulars: primary human HUVEC with PBMC; actives raise or lower the signal. In outline:
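Cells (umbilical vein endothelium plus peripheral blood mononuclear cells) were dosed with chemical, incubated 24 h, then TNFa was quantified by ELISA; values derive from bidirectional fitting with DMSO as baseline.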

Read-out in assay [6]: Vascular cell adhesion molecule 1 (VCAM1), VCAM1 (gene 7412)
The assay is described as follows: BSK_LPS_VCAM1: BioMAP Diversity Plus: LPS Assay for Vascular cell adhesion molecule 1 (VCAM1) Biomarker Activity (AID 2283086). Particulars: primary human HUVEC with PBMC; actives raise or lower the signal. In outline: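 Cells are dosed in an LPS-stimulated endothelial/mononuclear co-culture and, after 24 h, VCAM-1 is quantified by ELISA. Activity in either direction is fitted relative to the DMSO negative control.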

Read-out in assay [7]: CD38, CD38 (gene 952)
In words: BSK_SAg_CD38: BioMAP Diversity Plus: SAg Assay for CD38 Biomarker Activity (AID 2283087). Particulars: primary human HUVEC with PBMC; actives raise or lower the signal. Summed up: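 CD38 quantified by ELISA (fluorescence) in a superantigen-activated endothelial cell–PBMC co-culture at 24 h post-dose. Activity fitted in both directions relative to DMSO; parallel SRB and Alamar Blue cytotoxicity read-outs.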

Read-out in assay [8]: CD40, CD40 (gene 958)
The assay is described as follows: BSK_SAg_CD40: BioMAP Diversity Plus: SAg Assay for CD40 Biomarker Activity (AID 2283088). Particulars: primary human HUVEC with PBMC; actives raise or lower the signal. Summed up: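 Endpoint derived by fitting increases or decreases versus DMSO controls. CD40 is detected by fluorescence ELISA in a human vascular co-culture of endothelium and PBMC at 24 h.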

Read-out in assay [9]: CD69, CD69 (gene 969)
The assay is described as follows: BSK_SAg_CD69: BioMAP Diversity Plus: SAg Assay for CD69 Biomarker Activity (AID 2283089).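 As to AC50: cell surface CD69 protein quantified by ELISA with fluorescence detection.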 Particulars: primary human HUVEC with PBMC; actives raise or lower the signal. In outline: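 HUVEC co-cultured with PBMC were dosed with chemical, and CD69 was measured by ELISA with fluorescence read-out 24 h later. Bidirectional curve fitting used DMSO as negative control and activity baseline.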

Read-out in assay [10]: Monocyte Chemoattractant Protein-1 (MCP1), CCL2 (gene 6347)
The assay is described as follows: BSK_SAg_MCP1: BioMAP Diversity Plus: SAg Assay for Monocyte Chemoattractant Protein-1 (MCP1) Biomarker Activity (AID 2283090). Particulars: primary human HUVEC with PBMC; actives raise or lower the signal. In outline:
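Values derive from bidirectional fitting of ELISA-measured MCP1 against DMSO controls. Readings were taken 24 h after dosing human vascular endothelial cells co-cultured with peripheral blood mononuclear cells under superantigen stimulation.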

Read-out in assay [11]: E-selectin (Homo sapiens) (UniProt P16581)
In words: BSK_SAg_Eselectin: BioMAP Diversity Plus: SAg Assay for Eselectin Biomarker Activity (AID 2283091). Particulars: primary human HUVEC with PBMC; actives raise or lower the signal. In outline:
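Endpoint values derive from bidirectional fitting relative to DMSO, using ELISA-measured E-selectin in a human vascular co-culture (umbilical vein endothelium plus PBMC) sampled 24 h after dosing.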

Read-out in assay [12]: Monokine induced gamma interferon (MIG), CXCL9 (gene 4283)
The assay is described as follows: BSK_SAg_MIG: BioMAP Diversity Plus: SAg Assay for Monokine induced gamma interferon (MIG) Biomarker Activity (AID 2283092). Particulars: primary human HUVEC with PBMC; actives raise or lower the signal. Summed up:
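HUVEC plus human PBMC co-culture, chemicals dosed and MIG (CXCL9) quantified by ELISA at 24 h. Bidirectional curve fitting against DMSO as negative control and baseline, so both gain and loss of signal count as activity.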

Assay [13] in a line: BSK_SAg_PBMCCytotoxicity: PBMC Cytotoxicity Assessment in the BioMAP Diversity Plus: SAg Assay (AID 2283093).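 Also: fitted both ways against DMSO so a hit may be loss or gain of signal.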 Particulars: primary human HUVEC with PBMC. In outline: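 PBMC viability by Alamar Blue reduction, fluorescence read at 546/580 nm after 6 h dye exposure. Cells were dosed 1 h before SEB plus TSST-1 activation (20 ng/mL final each), then held 90 h; endothelial/PBMC human co-culture.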

Read-out in assay [14]: Interleukin-8 (IL8), CXCL8 (gene 3576)
The assay is described as follows: BSK_SAg_IL8: BioMAP Diversity Plus: SAg Assay for Interleukin-8 (IL8) Biomarker Activity (AID 2283094). Particulars: primary human HUVEC with PBMC; actives raise or lower the signal. Summed up: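 Chemicals were dosed onto a human endothelial–PBMC co-culture, and IL-8 was quantified by ELISA after 24 h. Both increases and decreases were fitted relative to DMSO.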

Assay [15] in a line: BSK_SAg_Proliferation: Cell Proliferation Assessment in the BioMAP Diversity Plus: SAg Assay (AID 2283095).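 Also: relative cell number as total protein by SRB absorbance in sub-confluent culture.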 Particulars: primary human HUVEC with PBMC. In outline: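 Absorbance of sulforhodamine B at 560 nm reports total protein in a human vascular endothelial/PBMC co-culture after 96 h chemical exposure. Gain or loss of signal is fitted in both directions against DMSO.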
Assay [16] in a line: BSK_SAg_SRB: Viability Assessment in the BioMAP Diversity Plus: SAg Assay (AID 2283096).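 Also: cells read one day after compound addition; hits may be either gain or loss of signal compared with DMSO.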 Particulars: primary human HUVEC with PBMC. Summed up:
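Compounds were added to a human vascular co-culture of umbilical vein endothelium and PBMC. After 24 h, parallel cultures were fixed with 10% TCA, stained with 0.1% sulforhodamine B and read at 560 nm. Gain or loss of signal was fitted relative to DMSO.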

Chain of E-selectin (Homo sapiens) (P16581 whole entry, looked up): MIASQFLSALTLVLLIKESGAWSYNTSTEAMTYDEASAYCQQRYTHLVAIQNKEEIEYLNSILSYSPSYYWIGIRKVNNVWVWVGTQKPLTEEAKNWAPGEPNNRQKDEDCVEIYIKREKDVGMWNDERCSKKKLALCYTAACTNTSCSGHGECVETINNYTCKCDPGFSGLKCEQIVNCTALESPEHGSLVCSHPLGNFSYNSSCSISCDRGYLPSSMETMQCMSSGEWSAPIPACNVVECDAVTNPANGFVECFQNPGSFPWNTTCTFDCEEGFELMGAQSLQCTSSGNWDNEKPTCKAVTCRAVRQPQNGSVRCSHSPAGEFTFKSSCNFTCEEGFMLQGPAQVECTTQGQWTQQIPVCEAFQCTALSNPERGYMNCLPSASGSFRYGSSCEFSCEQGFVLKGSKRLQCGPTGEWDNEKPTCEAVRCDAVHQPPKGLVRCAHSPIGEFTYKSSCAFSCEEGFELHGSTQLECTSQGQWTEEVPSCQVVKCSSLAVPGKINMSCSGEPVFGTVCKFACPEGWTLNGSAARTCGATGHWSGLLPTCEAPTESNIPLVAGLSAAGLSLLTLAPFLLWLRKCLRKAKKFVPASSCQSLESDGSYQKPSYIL
Chain of Tumor necrosis factor (Homo sapiens) (P01375 whole entry, looked up): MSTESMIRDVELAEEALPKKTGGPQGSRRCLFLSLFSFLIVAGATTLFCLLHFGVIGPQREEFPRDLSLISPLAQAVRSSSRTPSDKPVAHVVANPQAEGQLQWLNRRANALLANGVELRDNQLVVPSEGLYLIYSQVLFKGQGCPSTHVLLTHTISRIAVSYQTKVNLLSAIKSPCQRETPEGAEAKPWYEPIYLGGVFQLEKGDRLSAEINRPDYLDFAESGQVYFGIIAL

As for `FC(F)(F)C(F)(F)CNCC(F)(F)C(F)(F)F`, the result in assay [1], in assay [2], in [3], in assay [4], in [5] and in assay [6] was inactive. Besides, the outcome in assay [7], in assay [8], in [9], in assay [10], in assay [11] and in assay [12] was inactive. Moreover, the outcome in assay [13], in [14], in assay [15] and in [16] was inactive. The AC50 in assay [3] is 6.78 µM (active).

With `O=C(O)C(F)(F)C(F)(F)C(F)(F)C(F)(F)C(F)(F)C(F)(F)C(F)(F)C(F)(F)Cl`, the result in [1], in assay [3], in assay [4], in [5], in [6] and in assay [11] was inactive. Moreover, the result in [12], in [13] and in assay [15] was inactive. Moreover, the AC50 in assay [2] is 21.9 µM (active) and 22 µM (active); in assay [3], 19.4 µM (active); in [6] it was 30 µM (active); in assay [7], 50.4 µM (active) and 30 µM (active); in assay [8] it was 38.2 µM (active) and 45.9 µM (active); in assay [9], 30 µM (active) and 45 µM (active). In addition, the AC50 in [10] is 45.9 µM (active) and 50.4 µM (active); in assay [14] it was 48.8 µM (active) and 50.1 µM (active); in assay [15] it was 54.5 µM (active); in assay [16], 48.1 µM (active) and 45.1 µM (active).

In the case of `C=C(C)C(=O)OCC(F)(F)C(F)(F)C(F)(F)C(F)(F)C(F)(F)C(F)(F)C(F)(F)F`, the result in assay [1], in [2], in [3], in assay [4], in [5] and in assay [6] was inactive. Also, the outcome in assay [8], in [9], in assay [10], in [11], in assay [12] and in assay [13] was inactive. In addition, the result in assay [14], in assay [15] and in assay [16] was inactive. For the same molecule, the AC50 in assay [5] is 0.0246 µM (active).

Take `FC(F)(F)C(F)(F)C(F)(F)C(F)(F)C(F)(F)C(F)(F)C(F)(F)C(F)(F)CCS`: the outcome in assay [1], in assay [2], in assay [3], in assay [4], in assay [5] and in [6] was inactive. Besides, the outcome in assay [7], in assay [8], in [9], in [10], in assay [11] and in [12] was inactive. Besides, the outcome in assay [13], in assay [14], in assay [15] and in [16] was inactive. Also, the half-maximal activity concentration (AC50) in assay [4] was 1.02 µM (active).

For the molecule `OCC(F)(F)C(F)(F)C(F)(F)C(F)(F)C(F)(F)C(F)(F)F`, the result in assay [1], in assay [2], in assay [3], in [4], in assay [5] and in assay [6] was inactive. Further, the outcome in assay [8], in [9], in [10], in assay [11], in [12] and in [13] was inactive. In addition, the outcome in assay [14], in assay [15] and in assay [16] was inactive. The half-maximal activity concentration (AC50) in [7] was 9.86 µM (active) and 5.95 µM (active).

Consider `CS(C)(=O)=O`, for which the outcome in assay [1], in assay [2], in assay [3], in assay [4], in assay [5] and in [6] was inactive. Moreover, the result in [7], in [8], in assay [9], in [10], in [11] and in assay [12] was inactive. Besides, the outcome in [13], in [14], in assay [15] and in [16] was inactive.

`O=S(=O)(O)C(F)(F)C(F)(F)C(F)(F)C(F)(F)C(F)(F)C(F)(F)C(F)(F)F`: the outcome in assay [1], in assay [2], in [3], in assay [4], in [5] and in assay [6] was inactive. The result in assay [7], in [8], in assay [9], in [10], in [11] and in assay [12] was inactive. Further, the result in assay [13], in assay [14], in [15] and in assay [16] was inactive.

With `OCC(F)(F)C(F)(F)C(F)(F)C(F)F`, the outcome in assay [1], in assay [2], in assay [3], in assay [4], in assay [5] and in assay [6] was inactive. The result in assay [7], in assay [8], in assay [9], in [10], in [11] and in assay [12] was inactive. For the same molecule, the result in [13], in assay [14], in assay [15] and in [16] was inactive.

As for `O=C(O)C(F)(OC(F)(F)C(F)(OC(F)(F)C(F)(F)C(F)(F)F)C(F)(F)F)C(F)(F)F` (configuration not stated), the result in [1], in [2], in assay [3], in [4], in assay [5] and in assay [6] was inactive. Further, the result in assay [7], in assay [8], in assay [9], in [10], in assay [11] and in assay [12] was inactive. Besides, the result in assay [13], in [14], in assay [15] and in assay [16] was inactive.

Turning to `FC(F)(F)C(F)(F)C(F)(F)C(F)(F)C(F)(F)CCI`, the result in assay [1], in assay [2], in [3], in assay [4], in assay [5] and in assay [6] was inactive. Further, the result in [7], in assay [8], in assay [9], in assay [10], in assay [11] and in [12] was inactive. Moreover, the outcome in [13], in assay [14], in assay [15] and in [16] was inactive. Moreover, the AC50 in assay [15] is 44 µM (active).

As to `Cc1ccc(S(=O)(=O)OCC(F)(F)C(F)(F)C(F)(F)C(F)(F)C(F)(F)C(F)F)cc1`, the result in assay [1], in assay [2], in assay [3], in [4], in assay [5] and in [6] was inactive. In addition, the outcome in [7], in assay [8], in assay [9], in assay [10], in assay [11] and in assay [12] was inactive. Also, the outcome in [13], in [14] and in assay [15] was inactive. Besides, in [16], the half-maximal activity concentration (AC50) was 44 µM (active) and 37.4 µM (active).
